In PubChem BioAssay AID2672 (National Center for Advancing Translational Sciences (NCATS), 2010):
Records with an inconclusive call do not appear. Entries that show only a call come without a potency. Activity calls are given as the source filed them. Calls come from the whole dose curve; as a rule, active = well fitted curve in the direction sought with a large enough effect; inconclusive = small, poorly fitted or top-dose-only effect, or another doubt; inactive = no such curve, though single readings can be large or run the other way.

Experiment: qHTS Assay Multiplex Screening to Identify Dual Action Probes in a Cell Model of Huntington: Cytoprotection in HTT Q25 expressing cells (ATP)
Conditions: PC12 HTT-Q25 inducible, ATP luminescence, 40 h; series mostly up to 46.1 µM
Description: NIH Chemical Genomics Center [NCGC] NIH Molecular Libraries Probe Production centers Network [MLPCN] MLPCN Grant: MH084839-01A1 Assay Submitter (PI): Wei Zheng NCGC Assay Overview: Huntington's disease is a neurodegenerative disorder caused by a trinucleotide repeat expansion in Exon 1 of the Huntingtin gene. The CAG trinucleotide encodes glutamine and polyglutamine expansions cause cell death in selective areas of the brain. Huntington polyglutamine repeats have the tendency to form aggregates which are observable in later stages of the disease. The exact nature of the aggregates, whether toxic, protective, or insignificant, is unclear. A stable PC12 cell line containing a gene fusion of Exon 1 of the Huntingtin gene linked to GFP under the control of the inducible ecdysone promoter were used as the cell-based model of Huntington Disease for high throughput screening. Exon 1 of the Huntingtin gene contained an expansion of 103 polyglutamines (Q103) which, when expressed, caused cell death and distinct, bright GFP aggregates. The amount of cell death and the size and intensity of GFP aggregates increased over time and induction level. The cell death were quantified with a measurement of ATP content in the cells. A maximal 40-50% of cell death was observed when the Huntington gene was induced in this cell line. We optimized this assay in a homogeneous 1536 well format. A quantitative high throughput screen (qHTS) was conducted on the PC12 cells which were induced to express the toxic fusion construct. Small molecules which prevented cell death were identified by using a luminescent ATP quantification method (Perkin Elmer's ATPlite). To characterize compound effects on a different form of the HTT protein, PC12 cells stably containing a construct with an ecdysone inducible promoter expressing GFP fused to the exon 1 of HTTQ25 (Huntington protein which containing a 25 ployglutamine expansion) were used. Less cytoxicity occurs upon induction of HTTQ25.
PC12 cells stably containing a construct with an ecdysone inducible promoter expressing GFP fused to the exon 1 of HTTQ25 (Huntington protein which containing a 25 ployglutamine expansion) were used. NCGC Assay Protocol Summary: Sequence, Parameter, Description 1, Reagent, 5 uL 1500 cells/well 1536 TC treated White clear bottom plate 2, Compound, 23 nL Tebufenozide inducer (100 nM final) to all columns 3, Compound, 23 nL 40 uM to 0.5 nM Libraries 4, Time, 40 hours at 37C 5, Reagent, 5 ul ATPLite cell death assay reagent 6, Detector, 4 sec integration with a Viewlux Luminescent Media consisted of phenol red free DMEM + 5% equine serum (Hyclone # SH30072.03 ), 5% supplemented Bovine Calf Serum (Hyclone # SH30074.03 ), 1x pen/strep, no G418

Row | SMILES | Potency
1 | COc1ccc(-c2csc3ncnc(Sc4nnnn4C)c23)cc1 | inactive
2 | Cn1nnnc1Sc1ncnc2scc(-c3ccc(S(C)(=O)=O)cc3)c12 | inactive
3 | CC(=O)c1ccc(-c2csc3ncnc(Sc4nnnn4C)c23)cc1 | inactive
4 | Cn1nnnc1Sc1ncnc2scc(-c3ccccc3[N+](=O)[O-])c12 | inactive
5 | Cn1nnnc1Sc1ncnc2scc(-c3ccc(C(F)(F)F)cc3)c12 | inactive
6 | Cn1nnnc1Sc1ncnc2scc(-c3ccc(Br)cc3)c12 | inactive
7 | Cn1nnnc1Sc1ncnc2scc(-c3cccc(C(F)(F)F)c3)c12 | inactive
8 | Cn1nnnc1Sc1ncnc2scc(-c3ccc([N+](=O)[O-])cc3)c12 | inactive
9 | COc1cccc(-c2csc3ncnc(Sc4nnnn4C)c23)c1 | 31.6 µM (active)
10 | Cn1nnnc1Sc1ncnc2scc(-c3cccc(Cl)c3)c12 | inactive
11 | Cn1nnnc1Sc1ncnc2scc(-c3cccc(N)c3)c12 | inactive
12 | Cn1nnnc1Sc1ncnc2scc(-c3cccc(C#N)c3)c12 | inactive
13 | Cn1nnnc1Sc1ncnc2scc(-c3ccc(N)cc3)c12 | inactive
14 | Cc1ccccc1-c1csc2ncnc(Sc3nnnn3C)c12 | inactive
15 | Cn1nnnc1Sc1ncnc2scc(-c3cccs3)c12 | inactive
16 | Cn1nnnc1Sc1ncnc2scc(-c3cc4ccccc4o3)c12 | inactive
17 | Cn1nnnc1Sc1ncnc2scc(-c3ccccc3C(F)(F)F)c12 | inactive
18 | Cn1nnnc1Sc1ncnc2scc(-c3ccccc3)c12 | inactive
19 | Cn1nnnc1Sc1ncnc2scc(-c3ccc(F)cc3)c12 | inactive
20 | CC(=O)c1ccccc1-c1csc2ncnc(Sc3nnnn3C)c12 | inactive
21 | Cn1nnnc1Sc1ncnc2scc(-c3ccc(-c4ccccc4)cc3)c12 | inactive
22 | COc1ccccc1-c1csc2ncnc(Sc3nnnn3C)c12 | inactive
23 | Cn1nnnc1Sc1ncnc2scc(-c3cccc(F)c3)c12 | inactive
24 | Cn1nnnc1Sc1ncnc2scc(-c3cccc(Br)c3)c12 | inactive
25 | Cn1nnnc1Sc1ncnc2scc(-c3ccsc3)c12 | 10 µM (active)
26 | Cn1nnnc1Sc1ncnc2scc(-c3ccc(C(=O)OC(C)(C)C)cc3)c12 | inactive
27 | Cn1nnnc1Sc1ncnc2scc(-c3ccc(Cl)cc3)c12 | inactive
28 | Cn1nnnc1Sc1ncnc2scc(-c3cccc4c3sc3ccccc34)c12 | inactive
29 | Cc1cccc(-c2csc3ncnc(Sc4nnnn4C)c23)c1 | inactive
30 | Cn1nnnc1Sc1ncnc2scc(-c3ccccc3Br)c12 | inactive
